Inconclusive results are not listed. Where a structure was tested more than once in an assay, its records may differ in their call. Activity calls are given as the source filed them. Unless noted, the rule behind the calls is not given here.
Key:
[1] = qHTS assay for small molecule agonists of retinoid X receptor alpha signaling (AID 588544; calls by dose curve;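 for activation: 0% = DMSO basal wells and 100% = reference agonist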); settings: HEK293T RXRa-UAS-bla, beta-lactamase reporter, 18 h; 530 nm emission
[2] = molecular target: Retinoic acid receptor RXR-alpha (Homo sapiens) (UniProt P19793); assay: as above; settings: HEK293T RXRa-UAS-bla, beta-lactamase reporter, 18 h; series mostly up to 76.7 µM
Retinoic acid receptor RXR-alpha (Homo sapiens), sequence (P19793 whole entry, looked up): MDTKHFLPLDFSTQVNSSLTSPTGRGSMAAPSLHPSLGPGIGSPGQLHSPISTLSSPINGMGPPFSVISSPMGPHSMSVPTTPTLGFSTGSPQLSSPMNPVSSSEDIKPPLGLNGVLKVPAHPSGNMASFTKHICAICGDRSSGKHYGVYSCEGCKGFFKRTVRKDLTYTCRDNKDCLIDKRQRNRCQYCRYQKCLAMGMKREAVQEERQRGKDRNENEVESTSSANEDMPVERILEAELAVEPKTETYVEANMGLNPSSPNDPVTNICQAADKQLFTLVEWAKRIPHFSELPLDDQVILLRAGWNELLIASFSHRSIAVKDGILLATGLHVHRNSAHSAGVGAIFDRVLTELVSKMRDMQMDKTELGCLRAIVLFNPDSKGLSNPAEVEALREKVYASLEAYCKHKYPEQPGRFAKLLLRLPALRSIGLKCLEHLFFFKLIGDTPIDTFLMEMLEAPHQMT

[3] = molecular target: Thyroid hormone receptor beta (Homo sapiens) (UniProt P10828); assay: qHTS assay for small molecule agonists of thyroid hormone receptor beta signaling (AID 588545; calls by dose curve;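 note: 0% = DMSO only and 100% = 10 nM T3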); settings: TR-UAS-bla GripTite HEK 293, beta-lactamase ratio, agonist mode, 18 h, percent of T3 response, DMSO as zero; series mostly up to 76.7 µM
Thyroid hormone receptor beta (Homo sapiens), sequence (P10828 whole entry, looked up): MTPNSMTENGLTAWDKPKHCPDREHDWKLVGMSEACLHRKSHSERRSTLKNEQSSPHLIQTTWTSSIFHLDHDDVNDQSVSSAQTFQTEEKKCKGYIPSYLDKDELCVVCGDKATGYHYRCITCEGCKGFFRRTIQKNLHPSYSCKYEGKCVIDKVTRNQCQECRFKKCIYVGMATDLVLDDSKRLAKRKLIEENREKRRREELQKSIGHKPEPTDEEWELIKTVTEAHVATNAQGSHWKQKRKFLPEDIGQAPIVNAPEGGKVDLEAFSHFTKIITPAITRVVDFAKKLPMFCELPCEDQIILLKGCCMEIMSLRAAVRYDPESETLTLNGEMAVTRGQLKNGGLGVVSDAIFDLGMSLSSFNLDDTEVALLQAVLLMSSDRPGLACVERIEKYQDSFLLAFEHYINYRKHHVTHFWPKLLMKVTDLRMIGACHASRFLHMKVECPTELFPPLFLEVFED
How it was run: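 TR-UAS-bla-GripTite HEK 293 cells in medium with 2% charcoal/dextran FBS, 0.1 mM NEAA and 1 mM sodium pyruvate were treated with titrated compounds for 18 hrs at 37 C. Beta-lactamase reporter was read with CCF4 dye (ex 405, em 460/530 nm); EC50 from Hill fits.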

[4] = qHTS assay for small molecule agonists of the antioxidant response element (ARE) signaling pathway (AID 651741; active = well fitted activation curve with a large enough effect in the signal ratio; the % refers to the signal ratio; note: potency is the fitted concentration of half-maximal effect; for activation: % of control where 0% means no effect); settings: HepG2 ARE-bla reporter, beta-lactamase FRET ratio, 16 h; series mostly up to 96 µM
How it was run: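 Compounds in DMSO are pinned onto HepG2 ARE-bla cells (2,000/well) that were preincubated 5 h; plates stay 16 h at 37 C, then beta-lactamase activity is detected with LiveBLAzer B/G substrate by fluorescence.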

[5] = qHTS profiling for inhibitors of Plasmodium falciparum (3D7) proliferation (AID 743322);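 note: infected erythrocytes exposed to compound for 72 h before lysis; 100% = DMSO vehicle wells and 0% = 0.29 µM artemisinin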; settings: P. falciparum 3D7 proliferation; at 28.7 µM (top of the series)
How it was run: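 Erythrocytes infected with P. falciparum (0.3% parasitemia, 2.5% hematocrit) incubated with compounds 72 h at 37 C, 5% CO2. Lysis with saponin/Triton buffer containing SYBR Green I, overnight at room temperature in the dark; DNA fluorescence (485/535 nm) normalised to 0.29 uM artemisinin and DMSO.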

[6] = qHTS profiling for inhibitors of Plasmodium falciparum (DD2) proliferation (AID 743323); settings: lower = more inhibition; at 28.7 µM (top of the series)
How it was run: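 P. falciparum Dd2-infected erythrocytes (0.3% parasitemia, 2.5% hematocrit) exposed 72 h at 37 C, 5% CO2. Lysis with SYBR Green, overnight at room temperature, fluorescence 485/535 nm; normalized to 0.29 uM artemisinin and DMSO.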

[7] = qHTS profiling for inhibitors of Plasmodium falciparum (HB3) proliferation (AID 743324; active = well fitted curve in the direction sought with a large enough effect; an effect the other way counts as inactive or inconclusive;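 note: 100% = DMSO vehicle wells and 0% = artemisinin-treated control wells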); settings: Plasmodium falciparum HB3 blood-stage proliferation; at 28.7 µM (top of the series)
How it was run: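 P. falciparum HB3 grown in erythrocytes (0.3% parasitemia, 2.5% hematocrit final) with compound for 72 h at 37 C, 5% CO2. Parasite DNA detected by SYBR Green after saponin/triton lysis overnight; normalized to 0.29 uM artemisinin and DMSO.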

[8] = molecular target: Cytochrome P450 2D6 (Homo sapiens) (UniProt P10635); assay: Cytochrome P450 family 2 subfamily D member 6 (CYP2D6) small molecule antagonists: luciferase biochemical (cell-free) qHTS assay (AID 1645840; active = well fitted curve in the direction sought with a large enough effect in the repeat runs; an effect the other way counts as inactive or inconclusive; note: potency is the fitted concentration of half-maximal effect; nearly all actives have a fitted effect of over 55% in size); settings: P450-Glo CYP2D6 enzyme, luciferin luminescence, 1 h; series mostly up to 57.4 µM
Cytochrome P450 2D6 (Homo sapiens), sequence (P10635 whole entry, looked up): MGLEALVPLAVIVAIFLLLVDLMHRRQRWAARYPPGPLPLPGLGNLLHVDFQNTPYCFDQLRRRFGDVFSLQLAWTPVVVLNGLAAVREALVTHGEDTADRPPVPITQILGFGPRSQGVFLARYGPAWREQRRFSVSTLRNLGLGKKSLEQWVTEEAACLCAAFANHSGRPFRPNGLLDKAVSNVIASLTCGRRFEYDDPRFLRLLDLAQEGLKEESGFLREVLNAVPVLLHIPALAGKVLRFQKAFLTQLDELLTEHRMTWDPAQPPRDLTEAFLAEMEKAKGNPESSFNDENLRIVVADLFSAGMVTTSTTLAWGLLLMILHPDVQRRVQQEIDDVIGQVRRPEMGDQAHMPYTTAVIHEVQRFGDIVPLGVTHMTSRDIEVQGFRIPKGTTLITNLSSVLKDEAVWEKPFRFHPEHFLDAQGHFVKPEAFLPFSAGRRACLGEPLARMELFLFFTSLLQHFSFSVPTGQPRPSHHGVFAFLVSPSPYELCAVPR
How it was run: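 P450-Glo luminescent screen: recombinant CYP2D6 enzyme–proluciferin substrate mix preincubated with compound 10 min at room temperature, then NADPH regeneration added for 1 h at room temperature. Detection reagent added for 20 min; luciferin light read as relative luminescence units.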

## Cc1cccc(O)c1
[1]
  max response: -15.1%
[2]
  Potency: inactive
[3]
  outcome: inactive
[4]
  Potency: 355 µM (active) and inactive

## OB1OCc2cc(F)ccc21
[5]
  remaining parasite growth % (stronger effect = lower value): 85.7%
[6]
  activity, percent of control: 91.5%
[7]
  remaining proliferation (% of control), lower = more inhibition: 40.3%

## CC=CC1C(C(=O)OCc2c(F)c(F)c(COC)c(F)c2F)C1(C)C (stereo not drawn)
[8]
  Potency: 6.74 µM (active)
